# Reference: PubChem BioAssay (NCATS)
# Inconclusive results are not listed. Values without a mark were called inactive. Calls of active or inactive are those of the source. Unless noted, calls come from the whole dose curve; as a rule, active = well fitted curve in the direction sought with a large enough effect in the repeat runs; inconclusive = weak or mixed curves; inactive = no such curve, though single readings can be large; an effect the other way counts as inactive or inconclusive.
# Test: qHTS for Activators of Parkin Expression: LOPAC Validation Assay (FLuc Reporter) (AID 720573; active = well fitted curve in the direction sought with a large enough effect; an effect the other way counts as inactive or inconclusive)
# Settings: Cell line, PRKN promoter firefly luciferase reporter, vehicle wells = 0, positive control = 100%; series mostly up to 46.1 µM; activation: at the top concentration
# Summary of the method: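 Cells seeded, 24 h; compounds pinned, 7-pt dose response; 24 h at 37 C/5% CO2; volume reduced; FLuc reagent 10 min RT; luminescence read. Normalization: DMSO = 0, positive control = 100%.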
Compound,activation,outcome
O=C(O)CCCc1ccc(N(CCCl)CCCl)cc1,-11.8%,
CC(C)c1cccc(C(C)C)c1O,-8%,
CN1C(=O)CCS(=O)(=O)C1c1ccc(Cl)cc1 (centres undefined),-10.3%,
CC(C)N(CCC(C(N)=O)(c1ccccc1)c1ccccn1)C(C)C (centres undefined),,inactive
O=c1[nH]oc2c1CCNC2,-2.72%,
Cc1ncsc1CCCl,-6.28%,
CC(C)(C)NCC(O)c1ccccc1Cl (centres undefined),7.1%,
COc1ccc2c(c1OC)C(=O)O[C@H]2[C@@H]1c2cc3c(cc2CCN1C)OCO3,0.291%,
CCC1(c2ccc(N)cc2)CCC(=O)NC1=O (centres undefined),-9.22%,
NCCc1ccc(O)cc1,2.26%,
CCCCC/C=C\C/C=C\C/C=C\C/C=C\CCCC(=O)NCC(=O)O,-12.8%,
C=C(C)[C@H]1CN[C@H](C(=O)O)[C@H]1CC(=O)O,2.07%,
CC(NC(C)(C)C)C(=O)c1cccc(Cl)c1 (centres undefined),2.71%,
O=P1(N(CCCl)CCCl)NCCCO1 (centres undefined),-8.49%,
O=C(CCCN1CCC2(CC1)C(=O)NCN2c1ccccc1)c1ccc(F)cc1,3.45%,

# Test: qHTS assay for small molecule agonists of the antioxidant response element (ARE) signaling pathway measured by Nrf2-dependant transcriptional activity (AID 720636);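 note: HepG2 cells with an ARE-driven luciferase reporter; % of control where 0% means no effect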
# Settings: ARE-luc HepG2, Nrf2 luciferase reporter, 16 h; series mostly up to 92.4 µM; activation: at the top concentration
# Summary of the method: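 First, ARE-luc HepG2 cells attached for 6 hr at 37 C in 1% dialyzed FBS medium. Next, compound or DMSO was added and incubated 16 hr. Finally, ONE-Glo reagent was added and luminescence measured after 30 min.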
Compound,activation,outcome
CC(C)NC(C)C,0.187%,
C[C@]12CCC(=O)C=C1CC[C@@H]1[C@@H]2CC[C@]2(C)C(=O)CC[C@@H]12,,inactive
O=C(O)CCCc1ccc(N(CCCl)CCCl)cc1,-1.23%,
Nc1ccccc1,0.83%,
CC(C)c1cccc(C(C)C)c1O,-0.691%,
CCCC(C)(COC(N)=O)COC(N)=O,,inactive
CCC(C)(C)c1ccc(O)cc1,,inactive
COc1cc(OC)c(OC)cc1C=O,-0.148%,
COC(=O)C(c1ccccc1)C1CCCCN1 (centres undefined),,inactive
C[C@]12CCC(=O)C=C1CC[C@@H]1[C@@H]2CC[C@@]2(C)[C@H]1CC[C@]2(C)O,1.08%,
COP(=S)(OC)Oc1ccc(SC)c(C)c1,1.32%,
Nc1ccccc1C(=O)O,1.1%,
Oc1ccc(Cl)cc1,-0.918%,
NCCc1ccc(O)cc1,-0.624%,
O=P1(N(CCCl)CCCl)NCCCO1 (centres undefined),,inactive

# Test: qHTS assay for small molecule antagonists of the retinoid-related orphan receptor gamma (ROR-gamma) signaling pathway - cell viability counter screen (AID 720652);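 note: CHO reporter cells with doxycycline-induced ROR-gamma expression; compound exposure lasted 16 hr before ATP read; % is set by controls: 0 for no effect and ±100 for the full control effect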
# Settings: RORgamma reporter cell line viability counter screen; series mostly up to 92.2 µM; activity change, negative = cytotoxicity: at the top concentration
# Summary of the method: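 Cytotoxicity counter screen: intracellular ATP (CellTiter-Glo luminescence) measured in the doxycycline-induced CHO RORE-luciferase reporter line after 16 hr compound exposure at 37 C, 5% CO2.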
Compound,"activity change, negative = cytotoxicity",outcome
CC(C)NC(C)C,6.25%,
C[C@]12CCC(=O)C=C1CC[C@@H]1[C@@H]2CC[C@]2(C)C(=O)CC[C@@H]12,,inactive
Nc1ccccc1,-0.575%,
CC(C)c1cccc(C(C)C)c1O,8.11%,
CCCC(C)(COC(N)=O)COC(N)=O,-5.5%,
CCC(C)(C)c1ccc(O)cc1,-11.6%,
COc1cc(OC)c(OC)cc1C=O,-2.62%,
COC(=O)C(c1ccccc1)C1CCCCN1 (centres undefined),0.229%,
C[C@]12CCC(=O)C=C1CC[C@@H]1[C@@H]2CC[C@@]2(C)[C@H]1CC[C@]2(C)O,6.22%,
COP(=S)(OC)Oc1ccc(SC)c(C)c1,-11.4%,
Nc1ccccc1C(=O)O,-7.75%,
Oc1ccc(Cl)cc1,0.727%,
NCCc1ccc(O)cc1,0.201%,
O=P1(N(CCCl)CCCl)NCCCO1 (centres undefined),-2.41%,
